# Experimental data reported in a collection of fitness landscapes (doi:10.1016/j.celrep.2020.107928).
# In all, about 81,000 sequences were measured (“one-hybrid fitness for binding NBS DNA”: median about -0.1, highest 2% from about 0.36 on). The sample holds the highest values, similar sequences and a random draw of the others, so the mix is not that of the screen.
# B1: Caulobacter ParB omega fusion; a variant is named by its letters at X, in order, B8GW30 (parent)
# chain: MESVVVGEPGMSEGRRGLGRGLSALLGEVDAAPAQAPGEQLGGSREAPIEILQRNPDQPRRTFREEDLEDLSNSIREKGVLQPILVRPSPDTAGEYQIVAGERAWRAAQRAGLKTVPIMVRELDDLAVLEIGIIENVQRADLNVLEEALSYKVLMEKFERTQENIAQTIGKSXSHVANXMRLLXLPDEVQSYLVSGELTAXHARAIAAAADPVALAKQIIEGGLSVRETEALARKAPNLSAGKSKGGRPPRVKDTDTQALESDLSSVLGLDVSIDHRGSTGTLTITYATLEQLDDLCNRLTRGI
# Variants of: B1
# Test: one-hybrid fitness for binding NBS DNA (the Noc-binding site; scaled: cognate 1, non-cognate 0); higher = stronger binding
# Settings: with NBS DNA site
# Outline: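 The reporter was HIS3, with the binding site 19 bp from the promoter, in E. coli USO used for bacterial one-hybrid selection of Caulobacter ParB libraries with four specificity codons randomised. Growth was on M9 lacking histidine, with 0.1 mM IPTG and 5 mM 3-AT, for 48 hours at 37°C. Illumina sequencing covered plasmids before and after selection; three replicate libraries were pooled and variants with under 10 reads dropped. A fitness score is the log change in variant-to-wild-type read ratio, rescaled to the cognate and non-cognate references.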
row,Variant,one-hybrid fitness for binding NBS DNA
1,LEGG,≤ 0.2
2,TKHA,≤ 0.2
3,QTGC,0.246
4,QTGN,0.255
5,QTGH,0.424
6,QTGD,≤ 0.2
7,QTGS,0.557
8,QTGP,≤ 0.2
9,LWYM,≤ 0.2
10,PADY,≤ 0.2
11,QPYS,≤ 0.2
12,QCDS,0.28
13,QSPS,≤ 0.2
14,QCPS,0.299
15,QSIS,0.232
16,QCYS,0.432
17,CWIG,0.406
18,QSYS,0.337
19,CWRG,≤ 0.2
20,CWIS,≤ 0.2
21,QCIS,0.364
22,QSRS,0.64
23,PLRP,≤ 0.2
24,SMYN,≤ 0.2
25,RGCR,≤ 0.2

row,Variant,one-hybrid fitness for binding NBS DNA
1,TCIC,≤ 0.2
2,TTYN,≤ 0.2
3,TLLD,≤ 0.2
4,KIRT,≤ 0.2
5,QCRS,0.748
6,QPRS,≤ 0.2
7,QCRP,0.352
8,RLTP,≤ 0.2
9,RATD,≤ 0.2
10,RPTS,≤ 0.2
11,RCTS,0.516
12,RTTH,0.24
13,RTTS,0.484
14,RFTS,0.285
15,RATS,0.433
16,RATH,≤ 0.2
17,RTTP,≤ 0.2
18,RLTS,0.396
19,RLTH,≤ 0.2
20,YRMT,≤ 0.2
21,EQDS,≤ 0.2
22,AANY,≤ 0.2
23,LYKT,≤ 0.2
24,ECMG,≤ 0.2
25,FKTC,≤ 0.2

row,Variant,one-hybrid fitness for binding NBS DNA
1,RSTS,0.433
2,RITH,≤ 0.2
3,RKTH,0.233
4,RSTD,≤ 0.2
5,RHTP,≤ 0.2
6,RKTD,≤ 0.2
7,RHTS,0.446
8,RHTN,≤ 0.2
9,RITS,0.384
10,RKTS,0.583
11,RITN,≤ 0.2
12,RSTH,≤ 0.2
13,LQLL,≤ 0.2
14,ECRD,≤ 0.2
15,QQMC,≤ 0.2
16,IARN,≤ 0.2
17,SSHP,≤ 0.2
18,VQNC,≤ 0.2
19,RMTD,≤ 0.2
20,RMTN,≤ 0.2
21,RMTS,0.433
22,YHNT,≤ 0.2
23,PFSK,≤ 0.2
24,QKMD,≤ 0.2
25,QPMS,≤ 0.2

row,Variant,one-hybrid fitness for binding NBS DNA
1,QSMS,0.302
2,QRMK,0.404
3,QKMS,0.414
4,QAMQ,≤ 0.2
5,QRMQ,0.385
6,QCMK,≤ 0.2
7,QSMK,≤ 0.2
8,QCMS,0.379
9,QSMQ,≤ 0.2
10,QKMH,≤ 0.2
11,GNCM,≤ 0.2
12,LRKY,≤ 0.2
13,GYLG,≤ 0.2
14,KRMH,≤ 0.2
15,FYYR,≤ 0.2
16,DHLS,≤ 0.2
17,ANLH,≤ 0.2
18,SFVC,≤ 0.2
19,PQMI,≤ 0.2
20,AHHY,≤ 0.2
21,RHNK,≤ 0.2
22,QMCI,≤ 0.2
23,PANW,≤ 0.2
24,VVKL,≤ 0.2
25,QRMH,0.499

row,Variant,one-hybrid fitness for binding NBS DNA
1,QPMY,≤ 0.2
2,QRMS,0.623
3,QTMN,≤ 0.2
4,QRMN,0.295
5,QRMD,0.26
6,QTMH,0.263
7,QRML,0.219
8,QTMS,0.463
9,QRMY,0.463
10,QRMP,≤ 0.2
11,QCMY,≤ 0.2
12,YNGT,≤ 0.2
13,HRHE,≤ 0.2
14,VIRT,≤ 0.2
15,WQEG,≤ 0.2
16,FKND,≤ 0.2
17,AVDT,≤ 0.2
18,IGHS,≤ 0.2
19,QQPT,0.379
20,QQPH,≤ 0.2
21,QQIS,0.352
22,QQIT,0.389
23,QQID,≤ 0.2
24,QQPS,0.26
25,MQSG,≤ 0.2

row,Variant,one-hybrid fitness for binding NBS DNA
1,VVCV,≤ 0.2
2,YLMA,≤ 0.2
3,QYTP,≤ 0.2
4,QYTD,≤ 0.2
5,QYTY,≤ 0.2
6,QYTR,0.572
7,QYTT,0.401
8,QYTN,≤ 0.2
9,QYTH,0.202
10,QYTS,0.396
11,QYTM,≤ 0.2
12,AEMG,≤ 0.2
13,GTMM,≤ 0.2
14,HAVV,≤ 0.2
15,QQNR,0.786
16,QQND,≤ 0.2
17,QQDC,≤ 0.2
18,QQDP,≤ 0.2
19,QQDR,0.388
20,QQNH,0.355
21,MWSL,≤ 0.2
22,SQER,≤ 0.2
23,THTW,≤ 0.2
24,TSGY,≤ 0.2
25,ASWL,≤ 0.2

row,Variant,one-hybrid fitness for binding NBS DNA
1,TAQM,≤ 0.2
2,QTME,≤ 0.2
3,QAAN,≤ 0.2
4,QAAR,0.511
5,QAFR,0.427
6,QAFS,0.218
7,QAAD,≤ 0.2
8,QAFD,≤ 0.2
9,PSVW,≤ 0.2
10,VMFK,≤ 0.2
11,EIKV,≤ 0.2
12,RPPM,≤ 0.2
13,RANR,0.507
14,RANN,≤ 0.2
15,RAIR,0.207
16,RAWR,0.248
17,RARR,0.635
18,RAGR,0.471
19,RADR,≤ 0.2
20,RAGP,≤ 0.2
21,RALR,0.32
22,RAPR,≤ 0.2
23,RAYR,0.412
24,RAGH,≤ 0.2
25,YIKT,≤ 0.2

row,Variant,one-hybrid fitness for binding NBS DNA
1,MVAC,≤ 0.2
2,NQHS,≤ 0.2
3,NVTV,≤ 0.2
4,SDLG,≤ 0.2
5,PSTD,≤ 0.2
6,PRAY,≤ 0.2
7,THTY,≤ 0.2
8,TQQW,≤ 0.2
9,PELM,≤ 0.2
10,PRWT,≤ 0.2
11,RAQR,0.43
12,RAHR,0.487
13,RACR,0.379
14,RAQM,≤ 0.2
15,RASP,≤ 0.2
16,RASR,0.417
17,RACP,≤ 0.2
18,RAHP,≤ 0.2
19,RASD,≤ 0.2
20,RAHH,≤ 0.2
21,RACH,≤ 0.2
22,RAQH,≤ 0.2
